# PubChem BioAssay (NCI)
# Compounds without any hit were thinned out: in the full panel of roughly 83,000, 20% have a hit.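 A percent growth of 40 corresponds to 60% growth inhibition; 0 means no net growth; -100 means all cells died. Active threshold: below 10.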 The source made the active and inactive calls.
# Test system: SR leukemia
# Assay: NCI-60 one-dose screen, 48 h (100 = growth as untreated, 0 = no growth, -100 = all killed)
# Conditions: 10 µM unless noted
row,SMILES,growth
1,Cc1ccc2sc3c(NCCCNCCO)nc4ccccc4c3c(=O)c2c1,2.94% (active)
2,NCCOc1ncccc1/C=C1\c2ccccc2-c2ccc(F)cc21,9% (active)
3,CNCCNc1nc2ccccc2c2c(=O)c3cc(OC)ccc3sc12,5.19% (active)
4,CC(C)c1ccc(S(=O)(=O)NC(=O)NC2CCCC2)cc1,95.6% (inactive)
5,COc1cc(/C=C2\CN(C)C/C(=C\c3cc(CN4CCCC4)c(O)c(OC)c3)C2=O)cc(CN2CCCC2)c1O,38.7% (inactive)
6,Nc1ccccc1-c1ccc(-c2ccc(Cl)cc2)c2c1[nH]c1ccccc12,53.6% (inactive)
7,O=C(Cn1cc(COc2ncnc3c2cnn3-c2ccccc2)nn1)Nc1ccccn1,101% (inactive)
8,NCCOc1ccccc1/C=C1\c2ccccc2-c2ccc([N+](=O)[O-])cc21,-23.7% (active)
9,COc1cc(/C(C#N)=C/c2nc3c(N4CCOCC4)nc(Cl)nc3n2C)cc(OC)c1OC,27.9% (inactive)
10,Cc1ccc2cccc(Oc3ccc(Nc4ncnc5onc(-c6ccccc6)c45)cc3)c2n1,67% (inactive)
11,COC(=O)/C(CCC=C(C)C)=C1\[C@@H](OC(C)=O)C[C@@]2(C)[C@H]1C[C@@H](O)[C@H]1[C@@]3(C)CC[C@H](NCc4ccccc4)[C@@H](C)[C@@H]3CC[C@@]12C,0.245% (active)
12,COc1cc(/C=C/C(=O)c2ccc(Cl)cc2)cc(CN2CCCCC2)c1O,34% (inactive)
13,O=C(/C=C/c1ccc(Cl)cc1)c1ccc(Nc2nc(NCCO)nc(Nc3ccc(Cl)cc3)n2)cc1,23.2% (inactive)
14,CN1CCN(Cc2ccc(NC(=O)c3[nH]ncc3Nc3cc(OC4CCCC4)ncn3)cc2)CC1,4.42% (active)
15,Cn1c(/C=C(\C#N)c2ccccc2)nc2c(N3CCOCC3)nc(Cl)nc21,10.7% (inactive)
16,CCN1C(=O)N(CC)C2Nn3c(s/c(=C\c4ccccc4F)c3=O)=NC21 (centres undefined),24.5% (inactive)
17,Cc1ccccc1CNC(=O)C1CN(c2ccc(Cl)cc2)N(c2ccc(Cl)cc2)C1=O (centres undefined),59.8% (inactive)
18,CCCCC1CCc2cccc3c(SCC(=O)N(C)c4ccc(Cl)cc4)cc[n+]1c23 (centres undefined),101% (inactive)
19,Clc1ccc(Oc2ccc(Nc3ncnc4onc(-c5ccccc5)c34)cc2)c(Cl)c1,80.6% (inactive)
20,O=C(O)c1cn(C2CC2)c2cc(N3CCN(C(=O)C[n+]4ccccc4)CC3)c(F)cc2c1=O,107% (inactive)

row,SMILES,growth
1,O=C(CSc1nc2ccccc2c(=O)n1-c1ccccc1)Nc1ccc(C(=O)/C=C/c2ccc(Cl)cc2)cc1,85.3% (inactive)
2,Cc1nc(Nc2cn[nH]c2C(=O)Nc2ccc(CN3CCN(C)CC3)cc2)c2ccsc2n1,5.46% (active)
3,CN1C(=O)N(C)C2Nn3c(s/c(=C4\C(=O)N(CCc5ccccc5)c5ccccc54)c3=O)=NC21 (centres undefined),30.4% (inactive)
4,O=C(/C=C/c1ccc(C(F)(F)F)cc1)c1ccc(Nc2nc(NCCO)nc(N3CCOCC3)n2)cc1,19% (inactive)
5,COc1cc(/C=C/C(=O)c2ccc(Nc3nc(NCCO)nc(N4CCOCC4)n3)cc2)cc(OC)c1OC,17.4% (inactive)
6,COc1cc(/C=C2\CN(S(=O)(=O)c3ccccc3)C/C(=C\c3cc(CN4CCCC4)c(O)c(OC)c3)C2=O)cc(CN2CCCC2)c1O,17.5% (inactive)
7,O=c1c2cc(F)ccc2sc2c(Nc3ccncc3)nc3ccccc3c12,-4.43% (active)
8,O=c1c2cc(F)ccc2sc2c(NCCN3CCCC3)nc3ccccc3c12,16.7% (inactive)
9,CNC(=O)c1cc(Oc2ccc(CC(=O)Nc3cc(C(C)(C)C)cn3C)cc2)ccn1,75.5% (inactive)
10,COc1cc2nc(NC3CCCC3)nc(NC3CCN(C(C)C)CC3)c2cc1OC,-1.77% (active)
11,O=C(NCc1ccco1)C1CN(c2ccc(Cl)cc2)N(c2ccc(Cl)cc2)C1=O (centres undefined),36.7% (inactive)
12,COc1cccc2cc(N(C)c3nc(C)nc4ccsc34)ccc12,2.36% (active)
13,CN1C(=O)N(C)C2(c3ccccc3)OC(=S)NC12c1ccccc1 (centres undefined),105% (inactive)
14,Nc1nc(-c2cnccn2)nn1-c1nc2ccccc2s1,98.4% (inactive)
15,COc1ccc(N)c(-c2cc3c(c4c2[nH]c2ccc(OC)cc24)CCCC3)c1,79.1% (inactive)
16,COc1cccc(/C(C#N)=C/c2nc3c(N4CCOCC4)nc(Cl)nc3n2C)c1,5.6% (active)
17,O=c1c(-c2nc3ccccc3[nH]2)cc2ccccc2n1Cc1cn(Cc2ccc(N3CCOCC3)cc2)nn1,71.7% (inactive)
18,Cn1c2c(c(=O)[nH]c1=O)NC1=C(C(=O)c3ccccc31)C1(C=C(O)c3ccccc31)N2 (centres undefined),47.6% (inactive)
19,COC(=O)/C(CCC=C(C)C)=C1\[C@@H](OC(C)=O)C[C@@]2(C)[C@H]1C[C@@H](O)[C@H]1[C@@]3(C)CC[C@H](NCCCNCCCCNCCCN)[C@@H](C)[C@@H]3CC[C@@]12C,42.3% (inactive)
